# Screens (PubChem)
# Mito fusion yeast: inhibitors of mitochondrial division or activators of mitochondrial fusion. S. cerevisiae fusion-defective mutant growth rescue, CellTiterGlo 48 h. Potency, µM (doses to about 46.1 µM), for the others: at the top dose growth rescue (activation), most hits filed as activators. 320,000 tested, 0.23% active; further: % of control where 0% means no effect; nearly all actives have a fitted effect of over 45% in size
#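 Compounds are tested for their ability to restore growth of mitochondrial fusion-defective yeast strains at non-permissive 37C in YPEG medium over 48 hours. Viability is quantified by luciferase luminescence.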
# TrxR1 substrate: substrates of rat thioredoxin reductase 1 | purified TrxR1 substrate turnover, NADPH consumption readout | Potency, µM (doses to about 114 µM), for inactives: at the top dose activity change, negative = substrate turnover | 390,000 tested, 0.01% active | AID 588456; further: on the % scale 0 is the no-effect control and ±100 the full control effect; nearly all actives have a fitted effect of over 50% in size
# Target sequence (O89049 whole entry, looked up): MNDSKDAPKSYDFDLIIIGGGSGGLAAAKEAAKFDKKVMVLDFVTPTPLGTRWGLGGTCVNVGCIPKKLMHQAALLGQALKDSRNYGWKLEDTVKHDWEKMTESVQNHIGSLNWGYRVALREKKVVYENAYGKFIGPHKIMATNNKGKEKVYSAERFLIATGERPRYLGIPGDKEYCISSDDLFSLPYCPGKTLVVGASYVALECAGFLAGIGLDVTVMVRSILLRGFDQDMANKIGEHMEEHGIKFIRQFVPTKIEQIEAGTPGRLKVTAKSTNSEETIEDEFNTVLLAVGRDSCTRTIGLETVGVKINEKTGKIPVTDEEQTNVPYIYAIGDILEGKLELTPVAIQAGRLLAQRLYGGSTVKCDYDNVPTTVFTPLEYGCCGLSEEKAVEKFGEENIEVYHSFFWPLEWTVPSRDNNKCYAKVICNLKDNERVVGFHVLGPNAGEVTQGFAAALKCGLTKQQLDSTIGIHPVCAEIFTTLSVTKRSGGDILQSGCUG
#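 Rat TrxR1, dispensed at 90 nM, was prereduced with 400 uM NADPH (final) for 5 min at ~22 deg C, then incubated with compound 15 min before 400 uM selenite. A first-read NADPH fluorescence drop versus no-compound background flagged substrates.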
# TrxR1 inh: blocks rat thioredoxin reductase 1; O89049; recombinant rTrxR1, NADPH fluorescence consumption, selenite substrate; Potency, µM (highest dose often 114 µM), for inactives: top-dose activity change, negative = inhibition, hits mostly inhibitors; 390,000 tested, 1% active; AID 588453; further: on the % scale 0 is the no-effect control and ±100 the full control effect; nearly all actives have a fitted effect of over 65% in size
#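 Rat TrxR1 (90 nM in the dispensed reagent) was pre-reduced with 400 uM NADPH for 5 min at room temperature, then incubated with compound for 15 min. After 400 uM selenite was added, NADPH fluorescence (Ex 340/Em 450 nm) was followed for 8 min.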
# IDH1 R132H inh: blocks human mutant IDH1 R132H enzyme. Potency, µM (series often up to 76.6 µM), inactives show top-dose activity change, negative = inhibition, most hits filed as inhibitors. O75874. 390,000 tested, 0.093% active. IDH1-R132H enzyme, NADPH consumption, diaphorase/resazurin fluorescence. AID 602179; further: on the % scale 0 is the no-effect control and ±100 the full control effect; nearly all actives have a fitted effect of over 65% in size
#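 IDH1-R132H (0.5 ug/mL) preincubated 30 min with compound, then NADPH (0.016 mM) and alpha-KG (2 mM) added; 80 min at RT, pH 7.5. Remaining NADPH coupled via diaphorase/resazurin to fluorescence (540/590 nm); concentration-response curves normalized to no-enzyme control.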
# Nrf2 inh: blocks Nrf2 signaling. A549 ARE-Fluc reporter, luciferase luminescence, 18-24 h. Potency, µM (top dose mostly 46 µM), without a hit: at the top dose activity change, negative = inhibition, usual class: inhibitors. 360,000 tested, 2.1% active. AID 504444; further: on the % scale 0 is the no-effect control and ±100 the full control effect; nearly all actives have a fitted effect of over 60% in size
#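 Two sequential reads on A549 ARE_Fluc cells exposed to compound for 18-24 h: a CellTiter-Fluor fluorescence read for viability, then a luciferase luminescence read for Nrf2/ARE activity.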
# A549 tox: counter-screen for Nrf2 inhibitors: cytotoxicity in A549 cells. A549 ARE-Fluc cells, CellTiter-Fluor viability, 18-24 h. AID 504648. 390,000 tested, 0.16% active. Potency, µM (doses to about 46 µM), inactives show at the highest dose activity change, negative = cytotoxicity, most hits filed as inhibitors; further: on the % scale 0 is the no-effect control and ±100 the full control effect
#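 A549 ARE_Fluc cells in 5% FBS OPTI-MEM were exposed to compounds in concentration-response for 18-24 h at 37 deg C. Viability was read by CellTiter-Fluor fluorescence (Ex 405/Em 525) after 30 min, before the luciferase read.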
# The depositor's hits bear a star; ? = inconclusive; . = no result shown; ! = a repeat was not active; [ ] = remark or other dose. A selection: hits, their analogues and other compounds. The true share with any hit is near 3.1%. The call rests on the fitted dose curve; in most records, active means well fitted curve in the direction sought with a large enough effect; inconclusive means small, poorly fitted or top-dose-only effect, or another doubt; inactive means no such curve, though single readings can be large; an effect the other way counts as inactive or inconclusive. Potency means the concentration at half of the fitted maximal effect.
SMILES,Mito fusion yeast,TrxR1 substrate,TrxR1 inh,IDH1 R132H inh,Nrf2 inh,A549 tox
Cn1nc(-c2ccc(F)cc2)nc2c(=O)n(C)c(=O)nc1-2,.,22.4µM*,28.2µM*,.,2.31µM*,2.91µM*
Cc1ccc(S(=O)(=O)/C(C#N)=C/c2c(N3CCC(C(N)=O)CC3)nc3c(C)cccn3c2=O)cc1,-3.1%,-5.1%,-6.7%,?,-6.4%,-4.9%
CCCC(=O)Nc1nnc(S(=O)(=O)N(C)Cc2ccco2)s1,1.3%,-2.8%,39.8µM*,4.2%,1.6%,0.1%
Cc1oc(-c2ccc(C(=O)NCCc3ccc(Cl)cc3)cc2)nc1CSc1ccccc1,.,18.0%,42.8%,0.0%,-2.7%,-1.2%
Cc1cc(NC(=S)Nc2cccnc2)ccc1Br,-3.8%,2.6%,?,-4.1%,-13.0%,-5.1%
O=C(/C=C/c1ccco1)Nc1ccc(F)cc1,9.1%,1.0%[57.1 µM],?,.,.,-3.6%
O=C(/C=C/c1ccco1)NCC1COc2ccccc2O1 (stereo not drawn),-3.3%,0.5%,15.8µM*,6.6%,28.2%,-0.8%
CCOc1cc(C)c(-c2onc(C(F)(F)F)c2-c2csc(C)n2)c(O)c1,-5.7%,-15.9%,-3.2%,4.2%,?,25.9µM*
O=c1c(C(c2nnnn2C2CCCCC2)N2CCCCC2)coc2ccc(Cl)cc12 (stereo not drawn),?,2.1%,28.2µM*,5.2%,-15.5%,.
CC(=O)c1ccc(NC(=O)Cn2c(=O)oc3cc(S(=O)(=O)N4CCCCC4)ccc32)cc1,.,4.0%,11.5%,9.1%,3.8%,-3.6%
COc1ccc(NC(=O)c2ccc3c(=O)n(-c4ccc(OC)cc4OC)c(=S)[nH]c3c2)cc1,6.4%,0.6%[57.1 µM],-12.8%[57.1 µM],-2.2%,-22.9%,-4.7%
COc1ccc(/C=N/NC(=O)c2cccc([N+](=O)[O-])c2)cc1OC(=O)c1ccc(C)cc1,4.6%,-2.6%,12.7%,-3.6%,20.6µM*,?
COc1cc(/C=C(/C#N)c2ccccc2)ccc1Oc1ccc([N+](=O)[O-])cn1,?,3.5%[57.1 µM],20.7%[57.1 µM],3.8%,14.6µM*,?
Cn1c(=O)c2c(-c3ccc(Cl)cc3)ccnc2n(C)c1=O,.,8.0%,17.8%,3.1%,-2.8%,4.3%
CC1CCN(c2nc(-c3ccccc3O)nc3ccccc23)CC1,2.7%,-6.1%,-4.5%,1.3%,27.6%,-9.6%
CCS(=O)(=O)c1ncc(Cl)c(C(=O)NCc2ccc(OC)cc2)n1,.,9.2%[57.1 µM],?,0.0%,.,?
CCOc1cccc2sc(N(CCN(CC)CC)C(=O)c3ccco3)nc12,.,-4.5%,8.6%,-2.8%,19.9%,0.2%
CCCc1nnc(NC(=O)CCC(=O)N2CCN(Cc3ccc(Cl)cc3)CC2)s1,0.6%,-5.6%,-11.1%,-2.7%,14.6µM*,-1.2%
CC(NC(=O)CCl)c1ccc(Cl)c(Cl)c1 (stereo not drawn),-10.9%,-3.1%,39.8µM*,11.1%,-14.3%,0.5%
O=C(CN1CCN(S(=O)(=O)c2ccccc2F)CC1)Nc1ccccc1C(=O)c1ccccc1,1.1%,-1.7%,11.6%,13.6%,14.6µM*,-11.6%
Cc1cccc(Cn2c(SCc3ccc(C(=O)NCc4cccs4)cc3)nc3cccnc32)c1,.,2.1%,7.2%,0.9%,?,-10.9%
COc1cc(OC)cc(-c2nnc(NC(=O)CCS(=O)(=O)c3ccc(F)cc3)o2)c1,10.6%,-6.9%,?,6.8%,20.6µM*,?
Cc1ccc(NC(=O)CSc2nnc(CCCCCNC(=O)OC(C)(C)C)o2)c(C)c1,-2.8%,-2.8%,12.3%,-1.9%,16.4µM*,-14.2%
C=C1NN(Cc2ccccc2)C(=O)N1c1ccc(OCc2ccccc2)cc1,.,-1.6%,-0.3%,.,.,.
Nc1nc2ccc(OC(F)(F)F)cc2s1,3.26µM*!,0.7%[57.1 µM],?,6.1%,-10.7%,-0.6%
SMILES,Mito fusion yeast,TrxR1 substrate,TrxR1 inh,IDH1 R132H inh,Nrf2 inh,A549 tox
O=[N+]([O-])c1cc(-c2nc(-c3ccccc3)no2)ccc1N1CCOCC1,.,1.0%,7.5%,5.9%,23.1µM*,0.1%
NS(=O)(=O)c1ccc(NC(=O)/C=C/c2ccco2)cc1,-8.5%,-13.8%,17.8µM*,-18.7%,6.1%,-1.7%
O=C(/C=C/c1ccccc1)NC(=S)NNC(=O)c1cnccn1,-10.8%,-4.2%[57.1 µM],-42.7%,-4.2%,7.31µM*,-28.5%
CCOc1ccc(C(=O)Nc2ccc(N3CCN(C(C)=O)CC3)cc2)cc1[N+](=O)[O-],-15.8%,-3.1%,5.7%,-14.6%,?,5.9%
COc1ccc(C(=O)C[n+]2ccccc2Cl)cc1,.,22.2%,-14.6%,.,.,.
Cc1nc2ccc(S(=O)(=O)N3CCN(S(=O)(=O)c4c(F)cccc4F)CC3)cc2s1,.,.,.,.,-4.9%,-2.9%
O=C(CCCN1C(=O)/C(=C/c2ccccc2Cl)SC1=S)NNC(=O)c1ccncc1,-3.9%,6.4%[57.1 µM],9.6%[57.1 µM],-1.9%,25.9µM*,-30.6%
Cn1ncc2c(=S)nc(Cl)[nH]c21,.,-14.1%,7.08µM*,11.1%,0.0%,0.5%
Cc1cccc(NCc2nc3ccccc3n2CCOc2ccccc2C)c1,.,19.2%,9.0%,6.0%,0.0%[9.27 µM],1.3%
CC1=C(C(=O)OCc2ccc3c(c2)OCO3)C(c2ccccc2OCc2ccccc2)NC(=O)N1 (stereo not drawn),8.1%,5.2%,19.9%,3.2%,13µM*,-20.7%
COc1cc(/C=C2\C(=O)ON=C2c2ccccc2)cc(OC)c1OC,0.4%,5.2%,17.8µM*,1.3%,0.4%,0.3%
CCCS(=O)(=O)N1CC(=O)N(c2ccccc2C)C(C)(C(=O)NC2CCCCC2)C1 (stereo not drawn),.,-3.9%,8.7%,-8.7%,16.0%,3.2%
CCCCOC(=O)c1ccc(Nc2ncnc3nc[nH]c23)cc1,6.1%,6.3%,17.7%,11.8%,0.5%,2.6%
CCOc1ccc(/C=C/c2c([N+](=O)[O-])c(=O)n(C)c(=O)n2C)cc1,3.3%,-3.1%[57.1 µM],-4.5%[57.1 µM],3.0%,-16.5%,?
Cc1nc(-c2c(C(F)(F)F)noc2-c2ccc(O)cc2O)cs1,10.5%,3.4%,17.5%,4.5%,-15.1%,0.2%
C[C@]12CC[C@@H]3c4ccc(O)cc4CC[C@H]3[C@@H]1CCC2=O,5.8µM*!,0.2%[57.1 µM],-5.5%[57.1 µM],-5.5%,-7.0%,-7.7%
CCOc1cccc(C(=O)NC(=S)Nc2ccc(N3CCN(CC)CC3)cc2)c1,-9.9%,-10.1%[57.1 µM],-50.8%,5.8%,24.2%,0.8%
O=C(NCc1ccccn1)c1cccc(S(=O)(=O)Nc2ccc(SC(F)F)cc2)c1,9.1%,-2.1%,19.6%,?,-28.0%,-4.5%
O=C(NCc1ccco1)c1cc2cc3ccc(Cl)cc3nc2o1,-2.8%,1.2%[57.1 µM],-6.9%[57.1 µM],12.7%,23.1µM*,?
CC1CCCC(NC(=O)CCNS(=O)(=O)c2ccc(Br)cc2)C1C (stereo not drawn),13.7%,-13.7%,-14.4%,-2.9%,14.6µM*,?
